Experimental data as given in PubChem BioAssay.
Activity calls are given as the source filed them.

What was measured:
[1] = target: Albumin (Bos taurus) (UniProt P02769); test: bovine serum albumin binders on microarray, profiling panel, artefact control for SMM control protein annotation, biochemical, small-molecule microarray, Alexa647 label, 635/667 nm fluorescence (AID 1118); conditions: BSA-A647 binding, fluorescence 635 nm, higher = more signal;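 note: score merges 667 nm emission intensity and signal-to-noise per printed compound spot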
Sequence of Albumin (Bos taurus) (P02769 whole entry, looked up): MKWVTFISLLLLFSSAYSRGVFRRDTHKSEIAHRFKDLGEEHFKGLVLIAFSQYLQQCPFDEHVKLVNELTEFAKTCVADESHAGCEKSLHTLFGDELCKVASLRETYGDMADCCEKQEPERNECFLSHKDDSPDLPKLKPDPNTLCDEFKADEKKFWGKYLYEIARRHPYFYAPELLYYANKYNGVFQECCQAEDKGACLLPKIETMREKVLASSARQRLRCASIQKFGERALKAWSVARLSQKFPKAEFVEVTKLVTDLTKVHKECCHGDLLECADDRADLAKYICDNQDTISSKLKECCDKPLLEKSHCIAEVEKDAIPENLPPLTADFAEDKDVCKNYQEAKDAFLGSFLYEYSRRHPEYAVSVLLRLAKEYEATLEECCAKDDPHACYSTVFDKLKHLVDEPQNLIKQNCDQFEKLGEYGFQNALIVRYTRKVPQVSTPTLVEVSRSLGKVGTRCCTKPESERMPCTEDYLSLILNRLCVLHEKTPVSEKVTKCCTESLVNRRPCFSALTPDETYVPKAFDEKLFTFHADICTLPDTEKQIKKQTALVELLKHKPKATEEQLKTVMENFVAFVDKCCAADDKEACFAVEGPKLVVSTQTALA

[2] = small-molecule microarray binders of probe aXIP, primary screen, biochemical, NeuroSMM set, 635/667 nm fluorescence (AID 1119); conditions: higher = more signal, called active from +8 up or from −8 down;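 note: probe is the protein aXip251-270 applied at 1 µg/mL to compound-printed slides; binding of probe to printed compounds measured as 667 nm fluorescence plus signal to noise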
[3] = small-molecule binders of probe aNOTCH3, primary screen, biochemical, small-molecule microarray, 635/667 nm fluorescence (AID 1120); conditions: higher = more signal;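 note: probe is a biotin-tagged antibody raised against NOTCH3 rather than NOTCH3 protein; score merges spot fluorescence near 667 nm with spot signal to noise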
[4] = small-molecule binders of probe aNOTCH2, primary screen, biochemical, small-molecule microarray, 635/667 nm fluorescence (AID 1121); conditions: higher = more signal;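 note: score merges feature fluorescence read at 667 nm with its signal to noise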
[5] = target: Carbonic anhydrase 2 (Homo sapiens) (UniProt P00918); test: CAII small-molecule binders, profiling panel, biochemical, small-molecule microarray, Alexa647-labelled CAII (AID 1122); conditions: CAII-A647 binding fluorescence, higher = more signal
[6] = COS7 lysate on small-molecule microarray, probe aHis, 635 nm (AID 1123); conditions: COS7 cell lysate, fluorescence, higher = more signal;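 note: z-score combines 667nm fluorescence intensity with signal-to-noise per printed compound spot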
[7] = compound binding in COS7 lysate, probe aLAP1, primary screen, cell lysate, small-molecule microarray (AID 1124); conditions: probe aLAP1, fluorescence, higher = more signal;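 note: lysate comes from COS7 cells expressing LAP1 and is applied at 0.3 µg/mL; score merges spot fluorescence near 667 nm with signal-to-noise over triplicate slides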
[8] = system: Sam68 (KHDRBS1); test: Sam68 small-molecule binders, primary screen, biochemical, small-molecule microarray, 635 nm fluorescence (AID 1125); conditions: small-molecule microarray binding, higher = more signal;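 note: score merges 667 nm channel intensity with signal to noise over triplicate slides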
[9] = system: Chordin-like protein 2 (CHRDL2); test: CHRDL2 small-molecule binders, primary screen, biochemical, small-molecule microarray, 635 nm fluorescence (AID 1126); conditions: small-molecule microarray binding, fluorescence 635 nm; higher = more signal;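 note: printed compound slides probed with Chrdl2 protein at 4 µg/mL for 1 h at 4 C; score merges 667 nm emission intensity with signal to noise over three replicate slides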
[10] = target: Concanavalin-A (Canavalia ensiformis) (UniProt P02866); test: ConA small-molecule binders, primary screen, artefact control for SMM control protein annotation, biochemical, small-molecule microarray, Alexa647 label, 635 nm (AID 1127); conditions: ConA-A647 binding fluorescence, higher = more signal;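 note: z combines 667 nm emission intensity with signal-to-noise across three replicate slides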
Sequence of Concanavalin-A (Canavalia ensiformis) (P02866 whole entry, looked up): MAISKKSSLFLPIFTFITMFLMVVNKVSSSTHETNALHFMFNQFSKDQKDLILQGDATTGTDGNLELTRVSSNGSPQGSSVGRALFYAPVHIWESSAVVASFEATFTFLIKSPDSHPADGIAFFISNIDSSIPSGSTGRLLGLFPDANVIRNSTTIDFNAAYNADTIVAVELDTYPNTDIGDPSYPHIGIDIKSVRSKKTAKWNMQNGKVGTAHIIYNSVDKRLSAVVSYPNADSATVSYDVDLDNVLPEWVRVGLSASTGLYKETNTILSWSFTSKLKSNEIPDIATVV

[11] = anti-His antibody binders, primary screen, artefact control for SMM control protein annotation, biochemical, small-molecule microarray, 635 nm fluorescence (AID 1128); conditions: anti-His Alexa647 antibody binding, higher = more signal;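 note: score merges feature fluorescence with signal-to-noise for each printed compound spot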
[12] = system: Human papillomavirus type 1a E7 protein (residues 1-88); test: HPV1a E7 small-molecule binders, primary screen, biochemical, small-molecule microarray, residues 1-88, 635 nm (AID 1129); conditions: small-molecule microarray binding, fluorescence 635 nm; higher = more signal
[13] = target: Focal adhesion kinase 1 (Homo sapiens) (UniProt Q05397); test: small-molecule microarray binders of FAK, primary screen, biochemical, 635/667 nm fluorescence, BSA, DTT (AID 1130); conditions: PTK2 binding, 635 nm fluorescence, higher = more signal;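 note: composite of spot emission at 667 nm and signal to noise over triplicate slides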
Sequence of Focal adhesion kinase 1 (Homo sapiens) (Q05397 whole entry, looked up): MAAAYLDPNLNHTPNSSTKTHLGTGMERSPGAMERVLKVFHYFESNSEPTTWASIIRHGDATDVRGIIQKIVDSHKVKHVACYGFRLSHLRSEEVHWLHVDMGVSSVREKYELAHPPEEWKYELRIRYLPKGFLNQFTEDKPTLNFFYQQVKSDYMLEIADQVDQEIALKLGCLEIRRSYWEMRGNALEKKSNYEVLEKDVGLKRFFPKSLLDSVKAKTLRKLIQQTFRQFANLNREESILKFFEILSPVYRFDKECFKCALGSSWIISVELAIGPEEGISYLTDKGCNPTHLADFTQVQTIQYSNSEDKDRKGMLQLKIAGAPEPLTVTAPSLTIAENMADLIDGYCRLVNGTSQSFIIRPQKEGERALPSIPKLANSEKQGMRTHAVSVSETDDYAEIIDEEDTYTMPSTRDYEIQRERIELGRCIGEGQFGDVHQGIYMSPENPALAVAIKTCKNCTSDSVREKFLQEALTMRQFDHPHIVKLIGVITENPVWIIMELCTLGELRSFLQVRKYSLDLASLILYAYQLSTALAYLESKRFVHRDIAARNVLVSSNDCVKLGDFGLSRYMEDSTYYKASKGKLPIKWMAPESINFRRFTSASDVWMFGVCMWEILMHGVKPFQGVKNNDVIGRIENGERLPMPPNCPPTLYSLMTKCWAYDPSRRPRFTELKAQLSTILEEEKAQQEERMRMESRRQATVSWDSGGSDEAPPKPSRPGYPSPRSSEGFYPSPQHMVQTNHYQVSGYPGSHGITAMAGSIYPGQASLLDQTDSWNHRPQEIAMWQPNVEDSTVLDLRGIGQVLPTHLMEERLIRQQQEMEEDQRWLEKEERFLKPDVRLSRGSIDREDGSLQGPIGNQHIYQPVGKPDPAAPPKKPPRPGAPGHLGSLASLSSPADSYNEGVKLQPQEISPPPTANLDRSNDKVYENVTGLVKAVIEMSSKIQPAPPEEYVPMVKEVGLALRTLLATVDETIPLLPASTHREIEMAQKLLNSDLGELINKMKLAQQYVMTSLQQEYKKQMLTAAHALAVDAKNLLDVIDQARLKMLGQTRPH

[14] = system: Fibrinogen (Alexa647-labelled); test: fibrinogen binders on compound microarrays, profiling panel, artefact control for SMM control-protein annotation, biochemical, small-molecule microarray, 635/667 nm fluorescence (AID 1131); conditions: fibrinogen-A647 binding fluorescence, higher = more signal;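 note: z-score merges 667 nm fluorescence with per-spot signal-to-noise over triplicate slides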
[15] = target: Follistatin (Homo sapiens) (UniProt P19883); test: follistatin binders on small-molecule microarrays, primary screen, biochemical, small-molecule microarray, 635/667 nm fluorescence (AID 1132); conditions: FST binding, 635 nm fluorescence, higher = more signal
Sequence of Follistatin (Homo sapiens) (P19883 whole entry, looked up): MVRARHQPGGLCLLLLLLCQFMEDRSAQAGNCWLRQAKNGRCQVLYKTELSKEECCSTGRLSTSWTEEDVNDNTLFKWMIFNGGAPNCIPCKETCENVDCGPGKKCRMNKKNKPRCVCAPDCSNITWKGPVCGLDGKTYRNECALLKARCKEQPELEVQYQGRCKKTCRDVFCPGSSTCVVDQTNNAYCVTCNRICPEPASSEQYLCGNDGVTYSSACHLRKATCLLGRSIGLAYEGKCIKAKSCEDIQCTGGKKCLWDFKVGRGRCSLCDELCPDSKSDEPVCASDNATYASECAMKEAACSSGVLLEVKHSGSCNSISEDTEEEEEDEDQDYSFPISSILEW

[16] = target: Fibroblast growth factor 2 (Homo sapiens) (UniProt P09038); test: FGF2 binders on small-molecule microarrays, primary screen, biochemical, small-molecule microarray, 635/667 nm fluorescence (AID 1133); conditions: small-molecule microarray binding, FGF2, fluorescence 635/667; higher = more signal
Sequence of Fibroblast growth factor 2 (Homo sapiens) (P09038 whole entry, looked up): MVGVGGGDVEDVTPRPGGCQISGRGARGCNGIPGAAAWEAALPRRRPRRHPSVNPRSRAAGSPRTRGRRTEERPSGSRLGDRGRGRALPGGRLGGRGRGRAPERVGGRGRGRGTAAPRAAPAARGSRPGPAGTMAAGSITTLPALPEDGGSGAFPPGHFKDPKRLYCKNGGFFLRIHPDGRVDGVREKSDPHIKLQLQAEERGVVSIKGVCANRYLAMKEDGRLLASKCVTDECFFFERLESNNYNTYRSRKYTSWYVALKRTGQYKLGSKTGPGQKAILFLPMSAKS

[17] = mitochondrial membrane potential change in A549 cells, profiling panel, cell-based, JC-1 fluorescence, basal, 24 h, 100 nL (AID 1138); conditions: higher = more signal;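 note: A549 lung adenocarcinoma cells under basal conditions with no added stimulus; test concentration not given here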
[18] = system: Lefty1; test: Lefty1 binders on small-molecule microarrays, primary screen, biochemical, small-molecule microarray, 635/667 nm fluorescence (AID 1139); conditions: small-molecule microarray binding, fluorescence 635/667; higher = more signal
[19] = system: wheat germ agglutinin (Triticum aestivum), Alexa647-labelled; test: wheat germ agglutinin binders on compound microarrays, profiling panel, artefact control for SMM control-protein annotation, biochemical, small-molecule microarray, 635/667 nm fluorescence (AID 1140); conditions: WGA-A647 binding, 635 nm fluorescence, higher = more signal;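 note: score merges 667 nm feature emission with signal to noise over triplicate slides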
[20] = target: Luciferin 4-monooxygenase (Photinus pyralis) (UniProt P08659); test: firefly luciferase enzyme inhibitors, primary screen, biochemical, luminescence, purified enzyme, 2006 set (AID 1141); conditions: SteadyGlo luminescence, 30 min, higher = more signal, called active from +8 up or from −8 down;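 note: cell-free assay with purified firefly luciferase at 100 ng per well in PBS; test concentration not given here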
Sequence of Luciferin 4-monooxygenase (Photinus pyralis) (P08659 whole entry, looked up): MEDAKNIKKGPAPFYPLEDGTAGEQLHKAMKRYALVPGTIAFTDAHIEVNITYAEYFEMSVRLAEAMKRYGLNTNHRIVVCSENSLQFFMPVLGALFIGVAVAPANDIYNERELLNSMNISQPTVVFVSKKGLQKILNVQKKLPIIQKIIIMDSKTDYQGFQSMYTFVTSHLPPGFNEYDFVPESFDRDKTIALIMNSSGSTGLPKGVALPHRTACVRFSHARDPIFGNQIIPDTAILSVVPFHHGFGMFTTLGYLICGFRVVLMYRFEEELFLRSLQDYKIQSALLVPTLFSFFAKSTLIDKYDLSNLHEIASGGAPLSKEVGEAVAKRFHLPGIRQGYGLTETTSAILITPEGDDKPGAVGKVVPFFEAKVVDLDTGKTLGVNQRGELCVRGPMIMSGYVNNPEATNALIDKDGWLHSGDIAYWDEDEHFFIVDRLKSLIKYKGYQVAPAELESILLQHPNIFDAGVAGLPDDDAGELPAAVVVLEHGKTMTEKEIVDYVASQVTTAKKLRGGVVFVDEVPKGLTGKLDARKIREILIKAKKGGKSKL

Compound	composite z-score [1]	composite Z-score [2]	composite z-score [3]	composite z-score [4]	composite z-score [5]	composite z-score [6]	composite z-score [7]	composite z-score [8]	composite z-score [9]	composite z-score [10]	composite z-score [11]	composite z-score [12]	composite z-score [13]	composite z-score [14]	composite z-score [15]	composite z-score [16]	z-score [17]	composite z-score [18]	composite z-score [19]	z-score [20]
CCc1cc2c(nc1CC)CCN(CCC(C)=NOC[C@H]1O[C@H](c3ccccc3)C=C[C@@H]1Oc1ccc(OC)cc1)C2	0.184	-0.0263 (inactive)	-0.0311	-0.155	0.787	0.552	0.056	0.292	-0.0913	0.208	0.287	-0.121	-0.0388	0.0851	0.209	-0.155	1.51	0.568	-0.0263	0.698 (inactive)
CON=C[C@@H](C)[C@H](OCc1ccccc1)C(C)C	-0.784	-0.47 (inactive)	-0.0647	-0.162	-0.269	-0.606	-0.0291	-0.295	0.54	-0.413	-0.032	-1.2	0.119	-0.734	0.359	0.211	-1.1	0.347	-0.195	0.592 (inactive)
C[C@H]1COC(=O)[C@@H]2CCCN2C(=O)[C@@H](C)COC(=O)[C@H](Cc2ccccc2)NC1=O	-0.0588	-0.21 (inactive)	-0.0647	-0.126	0.294	0.403	0.137	0.957	0.211	0.476	0.305	0.767	0.0349	0.208	0.42	0.458	-0.731	0.96	0.111	1.48 (inactive)
O=C(NN=C1C[C@@H](O)[C@@H](O)[C@@H]2[C@@H]3C(=O)N(C[C@@H]4CCCO4)C(=O)[C@@H]3CC[C@@H]12)OCc1ccccc1	0.103	0.008 (inactive)	-0.0647	-0.16	-0.275	-0.12	0.373	0.794	0.909	-0.18	-0.391	-0.645	-0.345	-0.545	0.5	0.23	0.49	0.305	-0.248	-0.827 (inactive)
CC1O[C@H]2C3=C(C(=O)[C@@H]4O[C@@H]4[C@H]3O)[C@@H]1C1[C@@H](C)OC=C3[C@H](O)C4O[C@@H]4C(=NOCc4ccccc4)[C@]312 (stereo not given in full)	-0.26	0.0463 (inactive)	-0.125	-0.14	-0.279	0.355	-0.136	-0.221	0.0959	-0.207	0.331	-0.492	-0.0962	-1.18	-0.117	0.468	0.476	0.16	-0.911	-0.399 (inactive)
CCOC(=O)[C@H](CC(C)C)NC(=O)CCC1CC(OC(=O)NCc2ccc3c(c2)OCO3)CC2(CCCC(COC(=O)NCC(c3ccccc3)c3ccccc3)O2)O1 (stereo not given in full)	0.23	0.142 (inactive)	0.0876	-0.147	0.538	0.674	-0.144	0.714	0.0432	1.09	0.423	0.572	-0.2	0.683	0.669	0.191	-0.025	1.32	0.61	0.864 (inactive)
CCCNC(=O)OC[C@H]1O[C@H](CCON=C(C)C)C=C[C@@H]1Oc1ccc(OC)cc1	0.317	-0.0154 (inactive)	0.154	-0.0877	0.0464	0.857	-0.384	-0.209	-0.186	0.853	1.82	-0.124	0.105	0.448	-0.132	-0.245	-0.218	0.0114	-0.0321	-0.129 (inactive)
CC(C)(C)N1C(=O)[C@H]2[C@H]3[C@H](O)[C@H](O)CC(=NO[C@@H]4O[C@H](CO)[C@@H](O)[C@H](O)[C@H]4O)[C@H]3CC[C@H]2C1=O	-0.383	0.674 (inactive)	0.0864	0.0037	0.182	0.276	-0.12	0.217	0.926	-0.409	0.492	0.15	-0.0244	-1.06	0.86	0.348	-1.43	0.585	-0.297	0.585 (inactive)
CCC=CCCC(OC(=O)c1ccc(Br)cc1)C1=CCCCC1=O (stereo not given)	0.231	-0.0549 (inactive)	0.0836	-0.102	0.696	0.678	0.0079	0.776	1.02	-0.297	0.164	1.17	0.408	-0.997	1.11	0.584	-0.158	0.876	0.485	0.0771 (inactive)
COC(=O)[C@H](C)NC(=O)CCC1CC(OC(=O)NCc2ccc3c(c2)OCO3)CC2(CCCC(COC(=O)NCC3CCCCC3)O2)O1 (stereo not given in full)	0.569	-0.0882 (inactive)	-0.0111	-0.0947	0.234	1.19	-0.111	1.29	0.435	1.05	0.807	1.16	0.408	0.52	0.533	0.77	-0.00341	0.97	0.723	1.16 (inactive)
